# From PubChem BioAssay (NCATS)
# Several values for one entry are separate records, joined by “and”; a condition that tells them apart may be missing. Equal values may be shown once. Inconclusive results are not listed. Entries that show only a call come without a potency. Values without a mark were called inactive. Activity calls are given as the source filed them. Calls come from the whole dose curve; as a rule, active = well fitted curve in the direction sought with a large enough effect; inconclusive = small, poorly fitted or top-dose-only effect, or another doubt; inactive = no such curve, though single readings can be large; an effect the other way counts as inactive or inconclusive.
# Experiments:
# [1] = biological target: N-terminal Xaa-Pro-Lys N-methyltransferase 1 (Homo sapiens) (UniProt Q9BV86); test: qHTS Assay for Inhibitors of N-terminal methyltransferase 1 (NTMT1): LOPAC validation of the NTMT1 SAHH-coupled ThioGlo3 Assay (AID 1347143);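 note: SAH from peptide methylation measured as thiol fluorescence via SAHH coupling and ThioGlo3; nearly all actives have a fitted effect of over 70% in size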; note: potency is the fitted concentration of half-maximal effect
# Outline: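 NTMT1 125nM + cpds (various conc.), 1 min RT; add SAM 100uM/SAHH 10uM/ThioGlo3 15uM (addition mix). SAHH-coupled thiol detection, Ex340/Em450, t0 and 30 min RT; signal normalized to background. LOPAC 1280-cpd pilot.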
# [2] = biological target: Furin (Homo sapiens) (UniProt P09958); test: Furin counterscreen qHTS for Zika virus inhibitors (AID 1347149); note: nearly all actives have a fitted effect of over 70% in size; note: potency is the fitted concentration of half-maximal effect
# Outline: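 Counterscreen measures cleavage of 2 microM BOC-RVRR-AMC, below its ~15 microM Km, by 5 nM full-length human furin at pH 7.0 after a 15-min compound preincubation. Inhibition derives from the 15-min fluorescence increase at 37C.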
# [3] = system: Zika virus NS2B-NS3 protease (unlinked); test: Optimization of GU AMC qHTS for Zika virus inhibitors: Unlinked NS2B-NS3 protease assay (AID 1347151); note: nearly all actives have a fitted effect of over 80% in size; note: potency is the fitted concentration of half-maximal effect
# Outline: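 Noncovalent NS2B hydrophilic domain–NS3 protease complex (25 nM final) in 10 mM Tris-HCl pH 8.0, 0.01% Tween 20; AMC substrate, room temperature 15 min (~20% conversion); fluorescence change normalized, 4-parameter Hill fit.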
# [4] = system: Zika virus NS2B-NS3 protease (linked construct); test: Confirmatory screen NINDS AMC qHTS for Zika virus inhibitors (AID 1347152); note: nearly all actives have a fitted effect of over 70% in size; note: potency is the fitted concentration of half-maximal effect
# Outline: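 Linked NS2B-NS3 protease, 1 nM, in 10 mM Tris-HCl pH 8.0, 0.01% Tween 20; compounds preincubated 15 min at room temperature. Nle-KRR-AMC 10 microM (Km 18.3 µM); 15-min fluorescence change (340/450 nm) fitted to 4-parameter Hill.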
# [5] = system: Zika virus NS2B-NS3 protease (unlinked complex); test: Confirmatory screen GU AMC qHTS for Zika virus inhibitors (AID 1347153); note: nearly all actives have a fitted effect of over 70% in size
# Outline: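 Noncovalent NS2B hydrophilic domain/NS3 protease complex (25 nM) in 10 mM Tris-HCl pH 8.0, 0.01% Tween 20 was preincubated 15 min at room temperature with compounds. Then 10 µM AMC substrate (Km 18.3 µM) was added; fluorescence was read over 15 min and fitted to a 4-parameter Hill equation.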
# [6] = system: Zika virus NS2B-NS3 protease; test: Primary screen GU AMC qHTS for Zika virus inhibitors (AID 1347154); note: nearly all actives have a fitted effect of over 70% in size; note: potency is the fitted concentration of half-maximal effect
# Outline: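 Fluorogenic AMC-substrate cleavage by noncovalent NS2B-NS3 protease complex (25 nM, pH 8.0 Tris buffer with Tween 20) followed for 15 minutes at room temperature (~20% conversion). Percent inhibition from ex340/em450 signal change, fitted by 4-parameter Hill equation.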
# [7] = qHTS of pediatric cancer cell lines to identify multiple opportunities for drug repurposing: Confirmatory screen for SK-N-SH cells (AID 1347129);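 note: cells exposed to compound for 48 h before viability read; nearly all actives have a fitted effect of over 60% in size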
# Source text: Drug repurposing or repositioning has been offered as a strategy for drug development in oncology programs. This approach has special potential for childhood cancers and other rare or orphan diseases, where the expected return on new drug development has been a disincentive to pharmaceuticals.
# In this project we exploit the poly-pharmacology of drugs to discover new indications via phenotypic screening of a panel of 19 well-characterized cell lines derived from solid tumors seen in children and adolescents. The goal is to identify approved drugs with previously unrecognized anticancer properties that has the potential to reveal new mechanisms and biological processes involved in carcinogenesis or drug resistance. We employed a titration-based paradigm (quantitative high-throughput screening or qHTS), where all compounds were tested at multiple concentrations for their effect on cell viability. Concentration-response curves (CRCs) were derived directly from the primary screen, and both potency and efficacy values were used to identify compounds with robust bioactivity profiles. We screened the NIH Chemical Genomics Center (NCGC) Pharmaceutical Collection (NPC) and Mechanism Interrogation Plate (MIPE) small molecule collections of approved and investigational compounds against these cell lines; and measured metabolically active cells after 48 hours of compound treatment as a proxy for cell viability.
# Assay Submitter: Nathalia J. Martinez, National Center for Advancing Translational Sciences, National Institutes of Health, Rockville, MD, USA; email: natalia.martinez@nih.gov
# [1] Shen, M et al. Quantitative high-throughput phenotypic screening of pediatric cancer cell lines identifies multiple opportunities for drug repurposing. Oncotarget 2017 Dec 19;9(4):4758-4772. PMID 29435139.
# The cells were obtained from University of North Carolina (UNC), Pediatric Preclinical Testing Program (PPT), and Coriell Institute (CI).
# qHTS cell viability assay:
# Cells were assayed in growth media at a density of 500-1,000 cells/well. Five microliters of cells were dispensed into 1,536-well, white, solid-bottom, TC-treated plates (Greiner Bio One) using a multidrop dispenser and incubated at 37 degrees C, 5% CO2, under a humidified atmosphere for 5 hours. Twenty-three nanoliters of compounds and controls (neutral control DMSO or positive control bortezomib at final concentration of 2.3 µM) were subsequently transferred by Kalypsys pintool. For primary screens, the MIPE collection was tested at 11-point dilutions (final concentrations range from 0.78 nM to 46 µM) and the NPC collection at 8-point dilutions (final concentrations range from 0.59 nM to 46 µM). Compounds tested in follow-up screens were assayed at 11-point dilutions. Cells were incubated for 48 hours, followed by addition of 3 µL of CellTiter-Glo (Promega). After a 15 min incubation at room temperature, samples were analyzed for luminescence intensity using a ViewLux High-throughput CCD imager equipped with clear filters.
# [8] = system: Zika virus NS2B-NS3 protease (unlinked complex); test: Primary screen GU Rhodamine qHTS for Zika virus inhibitors: Unlinked NS2B-NS3 protease assay (AID 1347159); note: nearly all actives have a fitted effect of over 60% in size; note: potency is the fitted concentration of half-maximal effect
# Outline: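 Buffer 10 mM Tris-HCl pH 8.0, 0.01% Tween 20. Unlinked protease 25 nM; compound preincubation 15 min, RT, protected from light. Substrate Rhod110, 1.5 microM; ~15% conversion in 15 min.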
# [9] = Confirmatory screen GU Rhodamine qHTS for Zika virus inhibitors qHTS (AID 1347157); details: purified enzyme assay, Rhodamine110 substrate fluorescence, 15 min
# Outline: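 In dose–response format, inhibition of unlinked protease (25 nM) was measured with 1.5 microM bis-peptide Rhodamine110 substrate. Aprotinin served as the intraplate control.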
# N-terminal Xaa-Pro-Lys N-methyltransferase 1 (Homo sapiens), sequence (Q9BV86 whole entry, looked up): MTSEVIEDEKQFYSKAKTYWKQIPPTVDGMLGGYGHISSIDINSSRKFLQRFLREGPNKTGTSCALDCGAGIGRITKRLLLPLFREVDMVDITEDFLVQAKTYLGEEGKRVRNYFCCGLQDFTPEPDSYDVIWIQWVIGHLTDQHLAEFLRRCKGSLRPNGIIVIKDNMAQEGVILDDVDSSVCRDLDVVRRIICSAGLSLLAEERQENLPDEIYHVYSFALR
# Furin (Homo sapiens), sequence (P09958 whole entry, looked up): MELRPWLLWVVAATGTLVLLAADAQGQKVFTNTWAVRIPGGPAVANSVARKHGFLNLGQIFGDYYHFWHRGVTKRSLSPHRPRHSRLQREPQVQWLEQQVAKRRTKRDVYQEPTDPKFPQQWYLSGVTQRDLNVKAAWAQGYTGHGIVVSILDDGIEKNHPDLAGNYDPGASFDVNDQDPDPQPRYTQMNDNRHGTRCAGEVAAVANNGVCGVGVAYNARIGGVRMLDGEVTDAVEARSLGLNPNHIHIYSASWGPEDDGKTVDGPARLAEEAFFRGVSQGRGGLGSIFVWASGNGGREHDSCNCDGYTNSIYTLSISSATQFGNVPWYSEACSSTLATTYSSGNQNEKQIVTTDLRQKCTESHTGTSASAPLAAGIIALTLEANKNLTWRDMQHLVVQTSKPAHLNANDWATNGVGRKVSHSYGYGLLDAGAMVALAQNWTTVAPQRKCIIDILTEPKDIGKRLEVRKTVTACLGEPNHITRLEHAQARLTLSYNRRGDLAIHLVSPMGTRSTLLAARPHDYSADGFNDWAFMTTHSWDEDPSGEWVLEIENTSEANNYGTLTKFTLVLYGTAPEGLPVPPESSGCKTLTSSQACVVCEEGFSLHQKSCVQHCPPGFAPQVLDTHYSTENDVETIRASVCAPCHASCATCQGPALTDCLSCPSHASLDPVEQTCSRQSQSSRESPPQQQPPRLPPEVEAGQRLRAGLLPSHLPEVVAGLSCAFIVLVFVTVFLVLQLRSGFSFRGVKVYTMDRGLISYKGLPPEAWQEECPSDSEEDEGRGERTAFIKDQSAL
smiles,measurement,setting,value
NC1[C@H]2CN(c3nc4c(cc3F)c(=O)c(C(=O)O)cn4-c3ccc(F)cc3F)C[C@@H]12 (stereo partly specified),Potency,[1],50.1 µM (active)
same,Potency,[2],24.1 µM (active)
same,Potency,[3],23.8 µM (active)
same,Potency,[4],inactive
same,outcome,[5],inactive
same,Potency,[6],inactive
CN(C)CCOC(C)(c1ccccc1)c1ccccn1 (stereo unspecified),Potency,[1],inactive
same,Potency,[3],inactive
same,Potency,[6],inactive
OCc1cc(C(O)CNCCCCCCOCCCCc2ccccc2)ccc1O (stereo unspecified),Potency,[1],56.2 µM (active)
same,Potency,[3],26.7 µM (active)
O=c1cc[nH]c(=S)[nH]1,outcome,[7],inactive
same,Potency,[6],inactive
N=c1c[n+](N2CCOCC2)[n-]o1,Potency,[1],44.7 µM (active) and 50.1 µM (active)
same,Potency,[3],inactive
CCN(CC)CCOC(=O)C1(C2CCCCC2)CCCCC1,Potency,[1],inactive
same,Potency,[3],inactive
same,Potency,[6],inactive
O=C(O)CN1C(=O)c2cccc3cccc(c23)C1=O,outcome,[7],inactive
same,Potency,[6],inactive
CSc1ccc2c(c1)N(CCC1CCCCN1C)c1ccccc1S2 (stereo unspecified),Potency,[1],44.7 µM (active)
same,Potency,[3],inactive
same,Potency,[6],inactive
CN(C)CCCN1c2ccccc2Sc2ccc(Cl)cc21,Potency,[3],inactive
same,Potency,[6],inactive
N[C@@H](CSCCCO)C(=O)O,Potency,[6],inactive
CC1(C)[C@@H]2CC[C@@]1(C)C(=O)C2,Potency,[6],inactive
CC1=C(C/C=C(\C)CCC[C@H](C)CCC[C@H](C)CCCC(C)C)C(=O)c2ccccc2C1=O,Potency,[6],inactive
CC(C)NC[C@H](O)c1ccc(O)c(O)c1,Potency,[3],inactive
same,Potency,[6],inactive
OCCN1CCN(CCCN2c3ccccc3Sc3ccc(Cl)cc32)CC1,Potency,[3],inactive
same,Potency,[6],inactive
CCN(CC)C(C)CN1c2ccccc2Sc2ccccc21 (stereo unspecified),Potency,[1],25.1 µM (active)
same,Potency,[6],inactive
CC(=O)Oc1c(C)c(C)c2c(c1C)CC[C@@](C)(CCC[C@H](C)CCC[C@H](C)CCCC(C)C)O2,Potency,[6],inactive
CN1[C@@H]2CC(OC(=O)[C@H](CO)c3ccccc3)C[C@H]1[C@@H]1O[C@@H]12 (stereo partly specified),Potency,[6],inactive
C[C@]12C[C@H](O)[C@H]3[C@@H](CCC4=CC(=O)CC[C@@]43C)[C@@H]1CC[C@@H]2C(=O)CO,Potency,[3],inactive
same,Potency,[6],inactive
C[C@H](N)[C@H](O)c1cccc(O)c1,Potency,[6],inactive
CC(O)CN(CCN(CC(C)O)CC(C)O)CC(C)O (stereo unspecified),Potency,[6],inactive
COc1ccccc1O,Potency,[6],inactive
CC[N+](CC)(CC)CCOc1ccc(/C=C/c2ccccc2)cc1,Potency,[1],39.8 µM (active)
same,Potency,[6],inactive
CN1CCN(C2Cc3ccccc3Sc3ccc(Cl)cc32)CC1 (stereo unspecified),Potency,[3],inactive
same,Potency,[6],inactive
Cc1cc(N)c2ccccc2[n+]1CCCCCCCCCC[n+]1c(C)cc(N)c2ccccc21,Potency,[1],39.8 µM (active)
same,Potency,[3],23.8 µM (active)
same,Potency,[8],inactive
Nc1ncnc2c1ncn2[C@@H]1O[C@H](CO)[C@@H](O)[C@H]1O,Potency,[3],inactive
same,Potency,[6],inactive
C#CCN(C)Cc1ccccc1,Potency,[3],inactive
same,Potency,[6],inactive
C=Cc1c(C)c2cc3[nH]c(cc4nc(cc5nc(cc1[nH]2)C(C)=C5CCC(=O)O)C(CCC(=O)O)=C4C)c(C)c3C=C,Potency,[1],39.8 µM (active)
same,Potency,[6],inactive
CC(C)(C(=O)O)c1ccc(C(O)CCCN2CCC(C(O)(c3ccccc3)c3ccccc3)CC2)cc1 (stereo unspecified),Potency,[1],inactive
same,Potency,[3],inactive
same,Potency,[6],inactive
same,Potency,[8],inactive
CCN(CC)CCCC(C)Nc1c2ccc(Cl)cc2nc2ccc(OC)cc12 (stereo unspecified),Potency,[1],39.8 µM (active)
same,Potency,[3],23.8 µM (active)
same,Potency,[8],inactive
CC1=C(/C=C/C(C)=C/C=C/C(C)=C/C(=O)O)C(C)(C)CCC1,Potency,[3],inactive
same,Potency,[6],inactive
CN(C)CCCN1c2ccccc2CCc2ccccc21,Potency,[3],inactive
same,Potency,[6],inactive
O=C1O[C@H]([C@@H](O)CO)C(O)=C1O,Potency,[6],inactive
CCC(=O)Nc1ccc(O)cc1,Potency,[6],inactive
OCC(CO)N[C@H]1C[C@](O)(CO)[C@@H](O)[C@H](O)[C@H]1O,Potency,[6],inactive
Cc1cc(C(C#N)c2ccc(Cl)cc2)c(Cl)cc1NC(=O)c1cc(I)cc(I)c1O (stereo unspecified),Potency,[2],7.64 µM (active) and 13.9 µM (active)
same,Potency,[4],11.1 µM (active)
same,Potency,[6],3.98 µM (active)
same,Potency,[9],1.75 µM (active) and 1.56 µM (active)
same,Potency,[8],1.78 µM (active)
CC1CC(OC(=O)C(O)c2ccccc2)CC(C)(C)N1C (stereo unspecified),Potency,[6],inactive
CC1=C(CC(=O)O)c2cc(F)ccc2/C1=C\c1ccc(S(C)=O)cc1 (stereo unspecified),Potency,[3],inactive
same,Potency,[6],inactive
CC(=O)c1ccc2c(c1)N(CCCN(C)C)c1ccccc1S2,Potency,[3],inactive
same,Potency,[6],inactive
CC(=O)Nc1ccc(/C=N/NC(N)=S)cc1,Potency,[6],inactive
CN1CCC[C@@H]1Cc1c[nH]c2ccc(CCS(=O)(=O)c3ccccc3)cc12,Potency,[3],inactive
same,Potency,[6],inactive
same,Potency,[8],inactive
CNC(=O)Oc1ccc2c(c1)[C@]1(C)CCN(C)[C@@H]1N2C,Potency,[3],inactive
same,Potency,[6],inactive
same,Potency,[8],inactive
N[C@H](C(=O)O)c1ccc(O)cc1,Potency,[2],inactive
same,Potency,[3],inactive
same,Potency,[6],inactive
CSc1ccc2c(c1)C(N1CCN(C)CC1)Cc1ccccc1S2 (stereo unspecified),Potency,[3],inactive
same,Potency,[6],inactive
CC(C(O)c1ccc(O)cc1)N1CCC(Cc2ccccc2)CC1 (stereo unspecified),Potency,[1],inactive
same,Potency,[3],inactive
same,Potency,[6],inactive
same,Potency,[8],inactive
CC(C)(O)c1ccccc1CC[C@@H](SCC1(CC(=O)O)CC1)c1cccc(/C=C/c2ccc3ccc(Cl)cc3n2)c1,Potency,[4],27.1 µM (active)
same,Potency,[8],3.16 µM (active)
CC1(C)S[C@@H]2[C@H](NC(=O)Cc3ccccc3)C(=O)N2[C@H]1C(=O)O (tested in a mixture with another compound),Potency,[6],inactive
CCN(CC)CCNC(=O)c1c(C)[nH]c(/C=C2\C(=O)Nc3ccc(F)cc32)c1C,Potency,[3],inactive
same,Potency,[6],inactive
CN(C)CCN(Cc1ccccc1)c1ccccn1,Potency,[6],inactive
C[C@H]1O[C@H](O[C@H]2[C@H](O)[C@@H](O)[C@@H](O[C@H]3[C@H](O)[C@@H](O)[C@H](O)O[C@@H]3CO)O[C@@H]2CO)[C@H](O)[C@@H](O)[C@@H]1N[C@H]1C=C(CO)[C@@H](O)[C@H](O)[C@H]1O,Potency,[6],inactive
